Results published in PubChem BioAssay AID1159580 (chemical genetic matrix, 2015).
Where “and” joins values, the source holds several entries; their conditions need not be identical. Equal entries are not always repeated. Out of some 5,500 compounds screened, about 2,000 (36%) were called active. Not shown: some 18% with an inconclusive outcome. No stated cut-off is given here; in the data, active means normalized growth mostly below about 0.91 (no sharp cut-off); inconclusive means no clear call, values can overlap the other calls; inactive means mostly above about 0.92. Some of the results follow.

Assay: chemical genetic growth profiling, strain panel (AID 1159580);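 further: tested at 20 µM; growth read once vehicle control cultures reached saturation at 30 °C; 1 = growth at the plate median or of vehicle wells; lower values mean less growth of the strain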
Conditions: S. cerevisiae deletion strains, growth OD

Measured: normalized growth

CC(=O)OCC(=O)[C@@]1(O)CCC2C3CCC4=CC(=O)CC[C@]4(C)[C@@]3(F)[C@@H](O)C[C@@]21C (stereo partly specified)
inactive: locus YAL021C, strain ccr4, hits give low values 1.03 | locus YAL026C, strain drs2, hits give low values 1.01 | locus YAL030W, strain snc1, hits give low values 1.01 | locus YBL061C, strain skt5, hits give low values 1.01 | locus YBR009C, strain hhf1, hits give low values 1.01 | locus YBR021W, strain FUR4, hits give low values 1.01 | locus YBR023C, strain chs3, hits give low values 1.03 | locus YBR171W, strain sec66, hits give low values 1.04 | locus YBR229C, strain ROT2, hits give low values 1 | locus YBR231C, strain swc5, hits give low values 0.993 | locus YBR279W, strain paf1, hits give low values 1.02 | locus YCL011C, strain gbp2, hits give low values 1.02 | locus YCL016C, strain dcc1, hits give low values 1.02 | locus YCL029C, strain bik1, hits give low values 0.995 | locus YCL061C, strain MRC1, hits give low values 1.02 | locus YCL069W, strain vba3, hits give low values 1.02 | locus YCR088W, strain abp1, hits give low values 1.01 | locus YDL005C, strain med2, hits give low values 1.02 | locus YDL035C, strain GPR1, hits give low values 0.992 | locus YDL040C, strain nat1, hits give low values 1 | locus YDL074C, strain BRE1, hits give low values 1.02 | locus YDL101C, strain DUN1, hits give low values 1.01 | locus YDL185W, strain tfp1, hits give low values 0.995 | locus YDL192W, strain arf1, hits give low values 1 | locus YDR001C, strain nth1, hits give low values 1.01 | locus YDR069C, strain doa4, hits give low values 1.01 | locus YDR101C, strain arx1, hits give low values 0.981 | locus YDR137W, strain rgp1, hits give low values 1.02 | locus YDR159W, strain sac3, hits give low values 0.997 | locus YDR162C, strain NBP2, hits give low values 0.998 | locus YDR195W, strain ref2 1 | locus YDR297W, strain sur2, hits give low values 1 | locus YDR318W, strain mcm21, hits give low values 1 | locus YDR334W, strain swr1, hits give low values 1.03 | locus YDR335W, strain msn5, hits give low values 1.01 | locus YDR388W, hits give low values 1 | locus YDR392W, strain spt3, hits give low values 0.989 | locus YDR502C, strain sam2, hits give low values 1 | locus YEL003W, strain gim4, hits give low values 1 | locus YEL037C, strain rad23, hits give low values 1.01 | locus YEL061C, strain CIN8 (second series), hits give low values 1.01 | locus YEL061C, strain CIN8, hits give low values 1 | locus YER015W, strain faa2, hits give low values 1 | locus YER016W, strain bim1, hits give low values 1 | locus YER110C, hits give low values 1 | locus YER111C, strain swi4, hits give low values 1.02 | locus YER155C, strain BEM2 (second series), hits give low values 1.01 | locus YER155C, strain BEM2, hits give low values 1.01 | locus YER167W, strain BCK2, hits give low values 1.01 | locus YFR010W, strain ubp6, hits give low values 1.02 | locus YGL078C, strain dbp3, hits give low values 1.01 | locus YGL086W, strain mad1, hits give low values 0.989 | locus YGL167C, strain pmr1, hits give low values 1.01 | locus YGL173C, strain kem1, hits give low values 1.02 | locus YGL227W, strain vid30, hits give low values 1.02 | locus YGL240W, strain doc1, hits give low values 1.01 | locus YGL248W, strain PDE1, hits give low values 1.01 | locus YGL253W, strain hxk2, hits give low values 1.01 | locus YGR135W, strain pre9, hits give low values 1.03 | locus YGR252W, strain gcn5, hits give low values 1.05 | locus YHR013C, strain ard1, hits give low values 1.04 | locus YHR027C, strain rpn1, hits give low values 1.03 | locus YHR030C, strain SLT2, hits give low values 0.997 and 1.01 | locus YHR079C, strain IRE1 (second series), hits give low values 1.01 | locus YHR079C, strain IRE1, hits give low values 0.995 | locus YHR094C, strain hxt1, hits give low values 1.01 | locus YHR129C, strain ARP1, hits give low values 1.01 | locus YHR142W, strain chs7, hits give low values 1.01 | locus YHR200W, strain rpn10, hits give low values 0.996 | locus YIL066C, strain RNR3, hits give low values 0.995 | locus YIL073C, strain SPO22, hits give low values 1.03 | locus YIL125W, strain kgd1, hits give low values 1 | locus YIR030C, strain dcg1, hits give low values 0.998 | locus YJL092W, strain hpr5, hits give low values 1.02 | locus YJL095W, strain BCK1 (second series), hits give low values 1.01 | locus YJL095W, strain BCK1, hits give low values 1.03 and 1 | locus YJL115W, strain asf1, hits give low values 1.03 | locus YJL129C, strain trk1, hits give low values 1.03 | locus YJL134W, strain LCB3, hits give low values 1.01 | locus YJL154C, strain vps35, hits give low values 1.01 | locus YJL164C, strain tpk1, hits give low values 1.01 | locus YJL166W, strain qcr8, hits give low values 1.02 | locus YJL168C, strain set2, hits give low values 1.01 | locus YJL187C, strain SWE1 (second series), hits give low values 1.01 | locus YJL187C, strain SWE1, hits give low values 1.01 | locus YJR043C, strain POL32, hits give low values 0.993
